In the OligoGym collection one finds sensor-assay potency score (higher = more potent) data, which are given here for 24 sequences.
Note: reference of the scale not given here.

For the assay, the target named is CACNA1S. The experiment in a line: pooled miR-30 sensor sort-seq; sequence = guide strand. To be noted: shRNA.
As for TACATCTTCATCAGCATCTCAG, the sensor-assay potency score (higher = more potent) is -0.408.

In turn, TTGAGGATCATCTCCAGGGTGA returned a sensor-assay potency score (higher = more potent) of -0.175.

As to TATCTCAGCAAACTGGAGGGGT, the sensor-assay potency score (higher = more potent) is -0.123.

The sequence TCTTGTACTCAGTCTCTCCCTG yielded a sensor-assay potency score (higher = more potent) of 0.136.

For TCTAGTTGCTGCTTCTCCCGGA, the sensor-assay potency score (higher = more potent) turned out to be 0.563.

TAGTAGTATGCAAAGTTGGTGC returned a sensor-assay potency score (higher = more potent) of -0.181.

The sequence TTGTCGAAGTGGAAGTCGCTGT showed a sensor-assay potency score (higher = more potent) of -0.229.

TTGATCAGCCTCATGACACGGA gave a sensor-assay potency score (higher = more potent) of 0.698.

Sequence TTGATCTTGAGTGCCGTGCGGA returned a sensor-assay potency score (higher = more potent) of -0.578.

Turning to TTACCTTCCGTCTTGATCTTGA, the sensor-assay potency score (higher = more potent) amounted to 0.578.

Consider TTCAGCATCTCCACACAGGGTT, for which the sensor-assay potency score (higher = more potent) is 0.136.

TTGGACAAGTCGGTGCACCTGA: the sensor-assay potency score (higher = more potent) amounted to 0.00785.

With TTGAGGACAATCTCCACAGTGA, the sensor-assay potency score (higher = more potent) is -0.144.

For TACACGTAGTAGTAGCCCCTGC, the sensor-assay potency score (higher = more potent) is -0.425.

Consider TTCATCAGCATCTCAGTGGTGA, for which the sensor-assay potency score (higher = more potent) was 0.298.

ATTAGATTCAAACTCATCGATT came in with a sensor-assay potency score (higher = more potent) of -0.846.

ATACTGTACACATTGGCGCTGG: the sensor-assay potency score (higher = more potent) worked out at 0.068.

Turning to TCTGAAGTCCTCAACATCCATG, the sensor-assay potency score (higher = more potent) was -1.41.

In turn, TAGTATGCAAAGTTGGTGCCAC yielded a sensor-assay potency score (higher = more potent) of 0.194.

The sequence TTGGTGATCTTGAAGATCCTCA showed a sensor-assay potency score (higher = more potent) of 0.453.

In the case of TTCCAGGAAGTTGTCCACCTGG, the sensor-assay potency score (higher = more potent) was -0.276.

As to TTGAGCAGGATGTAGTTGCCAC, the sensor-assay potency score (higher = more potent) was -0.202.

TTTAAGGATCTGATTTCTCATG: the sensor-assay potency score (higher = more potent) was -1.14.

For the sequence TTGAGGTCCAGTCTTCCCCTGT, the sensor-assay potency score (higher = more potent) was -0.528.
